Records with an inconclusive call do not appear. Activity calls are given as the source filed them. The call rests on the fitted dose curve; in most records, active means well fitted curve in the direction sought with a large enough effect in the repeat runs; inconclusive means weak or mixed curves; inactive means no such curve, though single readings can be large; an effect the other way counts as inactive or inconclusive.
Potency means the concentration at half of the fitted maximal effect.

One test is described as follows: qHTS assay to identify small molecule antagonists of the thyroid receptor (TR) signaling pathway - cell viability counter screen (AID 743064). Further: nearly all actives have a fitted effect of over 50% in size. To be noted: GH3.TRE-Luc viability, CellTiter-Fluor, 24 h; series mostly up to 70.3 µM; activity change, negative = cytotoxic: at the top concentration. A digest of the protocol:
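GH3.TRE-Luc cells, 4 h pre-plating; cpd + T3 1 nM final; 37 °C 23.5 h; CellTiter-Fluor 30 min; fluorescence read.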
Background: In qHTS, concentration-response curves come from the screen itself.
Turning to `Clc1cc(Cl)c(OCC#CI)cc1Cl`, the Potency was 7.5 µM (active).

Regarding `C[C@H]1[C@@H](OC(=O)CCC(=O)O)O[C@@H]2OC3(C)CC[C@H]4[C@H](C)CC[C@@H]1[C@@]24OO3`, the Potency was 2.98 µM (active).

As to `CCN(CC)c1ccc(C(=C2C=CC(=[N+](CC)CC)C=C2)c2ccccc2)cc1`, the Potency was 0.335 µM (active).

On to `CCCCC(=O)OCC(=O)[C@]1(O)Cc2c(O)c3c(c(O)c2[C@@H](O[C@H]2C[C@H](NC(=O)C(F)(F)F)[C@H](O)[C@H](C)O2)C1)C(=O)c1c(OC)cccc1C3=O`, for which the Potency was 9.44 µM (active).

Regarding `CSc1nc2cc(Oc3cccc(Cl)c3Cl)c(Cl)cc2[nH]1`, the Potency was 13.3 µM (active).

As for `CN1CCCC(CN2c3ccccc3Sc3ccccc32)C1` (configuration not stated), the Potency was 11.9 µM (active).

On to `S=C1SCN(Cc2ccccc2)CN1Cc1ccccc1`, for which the Potency is 18.8 µM (active).

A further test can be described thus: qHTS assay to identify small molecule antagonists of the thyroid receptor (TR) signaling pathway (AID 743065). Further: nearly all actives have a fitted effect of over 55% in size. On activity, negative = inhibition: on the % scale 0 is the no-effect control and ±100 the full control effect. To be noted: GH3.TRE-Luc, T3-stimulated luciferase inhibition, 23.5 h; series mostly up to 70.3 µM; activity, negative = inhibition: at the top concentration. A digest of the protocol: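 GH3.TRE-Luc rat pituitary cells carrying two TR response elements driving luciferase were plated for 4 h, given compound plus 1 nM T3 (final), and incubated 23.5 h at 37 C. ONE-Glo luminescence measured reporter inhibition; CellTiter-Fluor fluorescence tracked cytotoxicity.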
With `Cc1cc(O)c2c(c1)O[C@@]1(C)CC[C@H]3C(C)(C)CCCC34CO[C@@H]2[C@H]41` (some centres not stated), the Potency is 13.3 µM (active).

Regarding `CCN(CC)CCC(=O)N1c2ccccc2Sc2ccc(C(F)(F)F)cc21`, the Potency is 26.6 µM (active).

For `CN1CCN(CCC=C2c3ccccc3Sc3ccc(S(=O)(=O)N(C)C)cc32)CC1`, the Potency was 8.41 µM (active).

For the molecule `C=C1CC[C@@H]2[C@](C)(CO)[C@H](O)CC[C@@]2(C)[C@@H]1C/C=C1/C(=O)OC[C@H]1O`, the Potency was 23.7 µM (active).

On to `CCN(CC)CCC(=O)N1c2ccccc2Sc2ccc(Cl)cc21`, for which the Potency is 26.6 µM (active).

Regarding `CC(=O)[C@]1(O)Cc2c(O)c3c(c(O)c2[C@@H](O[C@H]2C[C@H](N)[C@H](O)[C@H](C)O2)C1)C(=O)c1c(O)cccc1C3=O`, the Potency is 0.119 µM (active).

For the molecule `CC(C)N=c1cc2n(-c3ccc(Cl)cc3)c3ccccc3nc-2cc1Nc1ccc(Cl)cc1`, the Potency was 6.39 µM (active).

For `COc1ccc(C2NC(=S)N3C(c4ccc(OC)c(OC)c4)NC(=S)N23)cc1OC` (configuration not stated), the Potency was 0.0841 µM (active).

On to `CO[C@H]1C[C@H](O[C@H]2[C@H](C)O[C@@H](O[C@@H]3/C(C)=C/C[C@@H]4C[C@@H](C[C@]5(C=C[C@H](C)[C@@H](C6CCCCC6)O5)O4)OC(=O)[C@@H]4C=C(C)[C@@H](O)[C@H]5OC/C(=C\C=C\[C@@H]3C)[C@]54O)C[C@@H]2OC)O[C@@H](C)[C@@H]1O`, for which the Potency is 2.66 µM (active).

On to `CN(C)CCCN1c2ccccc2C(C)(C)c2ccccc21`, for which the Potency was 26.6 µM (active).

Consider `O=C1CSC2(CCN(CCCN3c4ccccc4Sc4ccc(Cl)cc43)CC2)N1`, for which the Potency is 10.6 µM (active).

Consider `C=C1CC[C@H](O)CC1=C/C=C1\CCC[C@]2(C)[C@@H]([C@H](C)CC[C@@H](O)C(C)(C)O)CC[C@@H]12`, for which the Potency was 16.8 µM (active).

As to `CN(C)C(=O)CCSC(SCCC(=O)O)c1cccc(/C=C/c2ccc3ccc(Cl)cc3n2)c1` (configuration not stated), the Potency was 26.6 µM (active).

Take `CC1(S(=O)(=O)O)CC(=O)c2ccccc2C1=O` (configuration not stated): the Potency is 13.3 µM (active).

As for `CCc1ccc2c(c1)N(CC(C)CN(C)C)c1ccccc1S2` (configuration not stated), the Potency is 11.9 µM (active).

On to `OC[C@H]1OC([S-])[C@H](O)[C@@H](O)[C@@H]1O.[Au+]` (some centres not stated), for which the Potency is 7.5 µM (active).

As to `C=C1C(=C/C=C2\CCC[C@]3(C)[C@@H]([C@H](C)CCCC(C)(C)O)CC[C@@H]23)C[C@@H](O)C[C@@H]1O`, the Potency is 13.3 µM (active).

`C#C[C@]1(O)CC[C@H]2[C@@H]3CCC4=C/C(=N/O)CC[C@@H]4[C@H]3CC[C@@]21CC`: the Potency was 11.9 µM (active).

Turning to `CCN(CC)CCOc1ccc(-c2nc3cc(Cl)ccc3s2)cc1`, the Potency was 6.68 µM (active).

Consider `CC1=C(/C=C/C(C)=C/C=C/C(C)=C/C(=O)Oc2c(C)c(C)c3c(c2C)CC[C@@](C)(CCC[C@H](C)CCC[C@H](C)CCCC(C)C)O3)C(C)(C)CCC1`, for which the “activity, negative = inhibition” value was 38.1% (inactive).

Turning to `CC(CN1c2ccccc2Sc2ccc(S(=O)(=O)N(C)C)cc21)N(C)C` (configuration not stated), the Potency is 13.3 µM (active).

As to `COc1ccc(C[C@H](N)C(=O)N[C@H]2[C@@H](O)[C@H](n3cnc4c(N(C)C)ncnc43)O[C@@H]2CO)cc1`, the Potency is 10.6 µM (active).

As to `CC(C)N1CCN(c2ccc(OC[C@H]3CO[C@](Cn4cncn4)(c4ccc(Cl)cc4Cl)O3)cc2)CC1`, the Potency was 4.52 µM (active).

Turning to `COc1cc(-c2ccc(-[n+]3nc(-c4ccccc4)nn3-c3ccc([N+](=O)[O-])cc3)c(OC)c2)ccc1-[n+]1nc(-c2ccccc2)nn1-c1ccc([N+](=O)[O-])cc1`, the Potency is 29.8 µM (active).

Consider `C=C1C(=O)O[C@H]2[C@H]1CC/C(C)=C\CC[C@@]1(C)O[C@@H]21`, for which the Potency was 7.5 µM (active).
